# Results filed as inconclusive are left out. Activity calls are given as the source filed them. Calls follow the shape of the dose curve; as a rule, active = well fitted curve in the direction sought with a large enough effect; inconclusive = small, poorly fitted or top-dose-only effect, or another doubt; inactive = no such curve, though single readings can be large or run the other way.
# Assay: KB-8-5-11 P-gp reporter qHTS against the NCATS DSHEA and TCM libraries (AID 1919977); also: 0% is about no effect
# Settings: KB-8-5-11 cells; series mostly up to 26.1 µM; activity change, negative = inhibition: at the top concentration
# From the text: Assay Development and Screening Technology Laboratory (ADST)
# National Center for Advancing Translational Sciences (NCATS), Rockville, MD
# National Institute of Health (NIH), Bethesda, Maryland
# Dietary Supplements and Natural Products have minor oversight of their safety and efficacy. We assembled a collection of Dietary Supplements and Natural Products (DSNP) as well as Traditional Chinese Medicinal (TCM) Plant extracts, which were screened against an in vitro panel of assays, including a liver cytochrome p450 enzyme panel, CAR/PXR signaling pathways, and P-gp transporter assays, to assess their activity. This pipeline facilitated the interrogation of Natural Product-Drug Interaction (NaPDI) through prominent metabolizing pathways. In addition, we compared the activity profiles of the DSNP/TCM substances with those of an approved drug collection. Many of the approved drugs have well-annotated mechanisms of action (MOA) while the MOAs for most of the DSNP and TCM samples remain unknown. Based on the premise that compounds with similar activity profiles tend to share similar targets or MOA, we clustered the library activity profiles to identify overlap with the NCATS Pharmaceutical Collection to predict the MOAs of the DSNP/TCM substances. Overall, we highlight four significant bioactivity profiles (measured by p-values) as examples of this prediction. To assess broad cytotoxicity, we employed screening against a HepG2 cell line. In addition, transporter-mediated drug interactions are utilized in the characterization of DDIs using a P-glycoprotein (P-gp) assays. To profile potential P-gp activity, a differential cell viability was measured against two cell lines: a parental KB-3-1 human cervical adenocarcinoma cell line and the drug-resistant subline KB-8-5-11 that overexpresses P-gp.
# To this end, we profiled both collections for potential CAR and/or PXR activity, employing a previously published 1536-well qHTS assay.
# [1] Lee TD, et al. A High-Throughput Screen of a Library of Therapeutics Identifies Cytotoxic Substrates of P-glycoprotein. Mol Pharmacol. Nov 2019;96(5):629-640. doi:10.1124/mol.119.115964
# PROTOCOL TABLE (as described by Inglese J, Shamu CE and Guy RK. 2007)
# SEQUENCE No. (e.g., 1, 2, 3, etc.); PARAMETER (e.g., Cells, Incubation, Reagent, etc.); VALUE; DESCRIPTION.
# 1; Cells; 5 uL; KB-8-5-11 cells, white solid-bottom tissue treated Greiner plate.
# 2; Incubation; 4 hrs; 37C, 95% humidity, 5% CO2.
# 3; Compounds and control; 23 nL; Kalypsis pin tool (Wako USA) equipped with a 1536-well pin head to transfer to the assay plates.
# 4; Incubation; 72 hrs; 37C, 95% humidity, 5% CO2.
# 5; Reagent; 2.5 uL; CellTiter-Glo.
# 6; Centrifuge; 1000 RPM; 15 seconds.
# 7; Incubation; 30 min; room temperature.
# 8; Read; Luminescence; ViewLux plate reader.
# NOTES (numbers refer to Sequence numbers above)
# 1. P-gp-overexpressing subline KB-8-5-11 were maintained in DMEM (Thermofisher catalog #11965) with 10% FBS and 1% penicillin/streptomycin at 37C in 5% CO2. For KB-8-5-11 cells, colchicine was added to the medium at a concentration of 100 ng/ml (after initial cell attachment). For the screen, assay medium was identical to culture medium except for KB-8-5-11, where colchicine was excluded from the medium. Briefly, 5 uL of cells at 1 x 10^5 cells/mL (500 cells/well) were dispensed into a 1536-well white solid-bottom tissue treated plate (Greiner Bio-One) using a Multidrop Combi dispenser.
# 2. Plates were incubated at 37C, 95% humidity, 5% CO2 for ~4 hours to allow for cell attachment.
# 3. Compounds and intraplate control (Bortezomib; final concentration range 228 pM - 7.5 uM) were transferred (16 nL) via pintool (Wako Automation), for a final concentration of 15.6 nM - 30.0 uM (most substances).
# 4. Plates were incubated for ~72 hours at 37C, 95% humidity, 5% CO2.
# 5. Plates were then dispensed with 2.5 uL of CellTiter-Glo.
# 6. The assay plates were centrifuged for 15 seconds at 1,000 RPM's.
# 7. The plates were incubated for 30-minute at room temperature.
# 8. […]
row,Compound,"activity change, negative = inhibition"
1,C[N+](C)(C)CCO,-2.62% (inactive)
2,C=C1C[C@@]23CC[C@H]4[C@@](C)(CCC[C@@]4(C)C(=O)OC4OC(CO)C(O)C(O)C4O)[C@@H]2CC[C@]1(OC1OC(CO)C(O)C(O)C1OC1OC(CO)C(O)C(O)C1O)C3 (stereo partly specified),12.9% (inactive)
3,O=C(/C=C/c1ccc(O)c(O)c1)O[C@@H]1C[C@](O)(C(=O)O)C[C@@H](O)[C@H]1O,6.66% (inactive)
4,CCCCCCCCCCCC(=O)OCC(O)CO (stereo unspecified),-5.44% (inactive)
5,C=C(C)[C@H]1CC=C(CO)CC1,-8.28% (inactive)
6,O=c1c(-c2ccc(O)cc2)coc2cc(O[C@@H]3O[C@H](CO)[C@H](O)[C@H](O)[C@H]3O)ccc12,6.43% (inactive)
7,O=c1cc(-c2ccc(O)c(O)c2)oc2cc(O)cc(O)c12,-19.7% (inactive)
8,CC(=O)O[C@@H]1C[C@@H](C)[C@](O)(CCC2=CC(=O)OC2)[C@@]2(C)CCCC(C)(C)C12 (stereo partly specified),-9.32% (inactive)
9,CC(C)(CO)[C@@H](O)C(=O)NCCC(=O)O,15.9% (inactive)
10,O=C(O)c1ccccc1,-9.32% (inactive)
11,CC(=O)OC/C=C/c1ccccc1,-10.9% [at 44.5 µM] (inactive)
12,O=C(O)/C=C/c1ccc(O)c(O)c1,14.2% (inactive)
13,Cc1cc2nc3c(=O)[nH]c(=O)nc-3n(CC(O)C(O)C(O)CO)c2cc1C (stereo unspecified),-7.39% (inactive)
14,COc1ccc(-c2coc3cc(O)ccc3c2=O)cc1,-8.89% (inactive)
15,Cc1ncc(C[n+]2csc(CCO)c2C)c(N)n1,13.3% (inactive)
16,O=C1c2c(O)cccc2[C@@H]([C@@H]2O[C@H](CO)[C@@H](O)[C@H](O)[C@H]2O)c2cc(CO)cc(O)c21,-3.41% (inactive)
17,O=C(O)/C=C/c1ccccc1,-1.16% [at 44.5 µM] (inactive)
18,O=c1cc(-c2ccc(O)cc2)oc2cc(O)cc(O)c12,-8.58% (inactive)

row,Compound,"activity change, negative = inhibition"
1,C=C(CO)C(=O)O[C@H]1CC(=C)[C@@H]2C[C@H](O)C(=C)[C@@H]2[C@H]2OC(=O)C(=C)[C@@H]21,-2.08% (inactive)
2,O=C(/C=C/c1ccc(O)c(O)c1)OC(Cc1ccc(O)c(O)c1)C(=O)O (stereo unspecified),-3.13% (inactive)
3,C=CC(=C)CCC=C(C)C,-5.04% (inactive)
4,CC(C)c1ccc(C=O)cc1,-4.27% [at 44.5 µM] (inactive)
5,COc1ccc(C(C)=O)c(O)c1,-4.65% (inactive)
6,COc1cc(O)c2c(c1)C(=O)c1cc(C)cc(O)c1C2=O,-13.3% (inactive)
7,CCCCCCCCCC=O,-9.33% [at 44.5 µM] (inactive)
8,CCCCCCCCCC(=O)O,-12.2% (inactive)
9,C=C(C)[C@@H]1CC=C(C=O)CC1,-5.92% [at 44.5 µM] (inactive)
10,C=C/C(C)=C/C/C=C(\C)CCC=C(C)C,-14.8% [at 44.5 µM] (inactive)
11,CC1=CCC(O)(C(C)C)CC1 (stereo unspecified),-4.67% [at 44.5 µM] (inactive)
12,CCCCCCCCCCCCCC(=O)OCC(O)CO (stereo unspecified),-12.8% [at 44.5 µM] (inactive)
13,CC(=O)C1=C(O)C=C2Oc3c(C(C)=O)c(O)c(C)c(O)c3[C@]2(C)C1=O,10.8% (inactive)
14,CC(C)=CCC(O)/C(C)=C/CO[C@@H]1O[C@H](CO)[C@@H](O)[C@H](O)[C@H]1O (stereo partly specified),14.7% (inactive)
15,CCCCCC(=O)CC,-1.5% [at 79.1 µM] (inactive)
16,CC1=CCC(=C(C)C)CC1,-6.75% [at 44.5 µM] (inactive)
17,CCCCCCCC(=O)O,-6.49% (inactive)
18,C[C@@]12C[C@@]3(O)O[C@@H](O1)[C@]1(COC(=O)c4ccccc4)[C@@H]3C[C@@]12O[C@@H]1O[C@H](CO)[C@@H](O)[C@H](O)[C@@H]1O,-0.948% (inactive)

# Source: PubChem BioAssay (NCATS)
